Where “and” joins values, the source holds several entries; their conditions need not be identical. Equal values may be shown once. Records with an inconclusive call do not appear. Entries that show only a call come without a potency. Unmarked numbers belong to inactive results. Calls of active or inactive are those of the source. Calls come from the whole dose curve; as a rule, active = well fitted cell-killing curve with a large enough effect in the repeat runs; inconclusive = weak or mixed curves, or effect the other way; inactive = flat fitted curve, though single readings scatter.
experiment: qHTS RealTime-Glo MT Cell Viability Assay in HEK293 cells - 0 hour (AID 1224880); conditions: RealTime-Glo luminescence; series mostly up to 76.8 µM; activity change, negative = cytotoxicity: at the top concentration; note: nearly all actives have a fitted effect of over 45% in size; for activity change, negative = cytotoxicity: top concentration of the series differs between compounds
In short: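 600 cells/well were plated with the nonlytic NanoLuc/prosubstrate reagent, pre-incubated 5 h, then given 23 nL of compound in DMSO. Incubation at 37 C for 40 h, with luminescence from viable-cell-reduced substrate read repeatedly from 0 h.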
Potency is the fitted concentration of half-maximal effect.

| SMILES | Potency | activity change, negative = cytotoxicity [%] |
| --- | --- | --- |
| CCCCC(CC)COC(=O)C(C#N)=C(c1ccccc1)c1ccccc1 (configuration not stated) | inactive |  |
| OCCOCCOCCO | inactive |  |
| CC(C)CC(=O)CC(C)C | inactive |  |
| Nc1cc([N+](=O)[O-])ccc1O | inactive |  |
| Cc1cccc(O)c1 | inactive |  |
| CCC(O)OC(O)CC (configuration not stated) | inactive |  |
| CCCCCCCCCCCCCCCO | inactive |  |
| O=C(CC(C(=O)OC1CCCCC1)S(=O)(=O)O)OC1CCCCC1 (configuration not stated) | inactive |  |
| C[C@H]1C[C@@H]2[C@H]([C@@H](O)C[C@@]3(C)[C@H]2CC[C@]3(O)C(=O)CO)[C@@]2(C)C=CC(=O)C=C12 | 7.76 µM (active) and 8.49 µM (active) |  |
| N[C@@H](Cc1cc(I)c(Oc2cc(I)c(O)c(I)c2)c(I)c1)C(=O)O | inactive |  |
| O=C(Oc1ccccc1)c1ccccc1 | inactive |  |
| CCc1cccc(C)c1N | inactive |  |
| ON=C1CCCCC1 | inactive |  |
| Fc1ccc(Br)cc1 | inactive |  |
| CCCCCCCCCCCCc1ccccc1 | inactive |  |
| CCCCCC1=CCCC1=O | inactive |  |
| CC(C)(N)CO | inactive |  |
| OCC(CO)(CBr)CBr | inactive |  |
| CC(=O)CC(=O)Nc1ccccc1C | inactive |  |

| SMILES | Potency | activity change, negative = cytotoxicity [%] |
| --- | --- | --- |
| CCC(O)OCCCOC (configuration not stated) | inactive |  |
| O=c1[nH]nnc2ccccc12 | inactive |  |
| COS(C)(=O)=O | inactive |  |
| COCCCOc1ccnc(CS(=O)c2nc3ccccc3[nH]2)c1C (configuration not stated) | inactive |  |
| O=P(OC(CCl)CCl)(OC(CCl)CCl)OC(CCl)CCl |  | 15.7 |
| COc1ccc(Nc2ccccc2)c(C)c1 | inactive |  |
| CC1=C(C)S(=O)(=O)CCS1(=O)=O | inactive |  |
| C=C(C)C(=O)O[C@H]1C[C@@H]2CC[C@@]1(C)C2(C)C | inactive |  |
| CN(C)CCOCCN(C)C | inactive |  |
| CN(C)CCCN | inactive |  |
| Nc1ccccc1[N+](=O)[O-] | inactive |  |
| O=C(O)c1ccccc1C(c1ccc(O)cc1)c1ccc(O)cc1 | inactive |  |
| CC[C@H](C)C(=O)O[C@H]1C[C@@H](C)C=C2C=C[C@H](C)[C@H](CC[C@@H]3C[C@@H](O)CC(=O)O3)[C@H]21 | inactive |  |
| O=C(O)CCCC[C@@H]1SC[C@@H]2NC(=O)N[C@@H]21 | inactive |  |
| CCCCC(CC)COC(=O)CS (configuration not stated) | inactive |  |
| CSCCC=O | inactive |  |
| c1ccc2c(c1)ccc1ccccc12 | inactive |  |
| Cc1cccnc1 | inactive |  |

From PubChem BioAssay (Tox21)
